# The list is not random: actives were taken first. Their share in the collection is about 1.9%.
# PG9 binder = small molecules binding HIV-1 gp120 antibody PG9; AID 624416; TR-FRET gp120-PG9 antibody binding; inhibition, % at 6.7 µM; 360,000 compounds, 0.43% hits; in the data active = inhibition above about 8.5%
# NCF1 inh = p47phox (human) inhibition; inhibition, % at 24.7 µM; p47phox/p22phox peptide binding, fluorescence polarization, 2 h; 220,000 compounds, 0.53% hits;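 active = inhibition above about 30%, limit read from the data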;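 note: 0% = p47phox with labelled peptide and 100% = labelled peptide alone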
# EBNA-1 inh = blocks EBNA-1 binding to DNA. inhibition, % at 14.8 µM. AID 1950. EBNA-1 DNA binding, fluorescence polarization. 300,000 compounds, 0.34% hits; in the data active = inhibition above about 28%
# Rev-erbA mod = modulates human Rev-erb alpha binding to DNA | P20393 | Rev-erbα–FITC-DNA binding, fluorescence polarization, 90 min | activity, % at 10 µM | 370,000 compounds, 0.79% hits;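 active = activity above about 14%, limit read from the data; passing the limit was not always enough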;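 note: 0% = DMSO wells with 35 nM protein and 100% = DMSO wells with 750 nM protein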
# ZTA DNA inh = counter-screen for EBNA-1 inhibitors: inhibitors of Epstein-Barr virus ZTA. inhibition, % at 11 µM. P03206. ZTA-DNA binding, fluorescence polarization. 320,000 compounds, 0.15% hits; in the data active = inhibition above about 33%
# Target sequence (P03206 whole entry, looked up): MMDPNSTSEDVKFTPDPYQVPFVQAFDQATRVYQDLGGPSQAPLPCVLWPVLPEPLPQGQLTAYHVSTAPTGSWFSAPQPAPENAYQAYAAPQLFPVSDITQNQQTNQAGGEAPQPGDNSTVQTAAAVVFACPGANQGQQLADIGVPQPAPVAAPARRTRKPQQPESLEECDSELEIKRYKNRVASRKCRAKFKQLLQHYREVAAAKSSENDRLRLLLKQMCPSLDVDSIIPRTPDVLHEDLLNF
# aDG glyco up = increases alpha dystroglycan glycosylation. 360,000 compounds, 0.22% hits. activation, % at 10 µM. Pro5-aDG cells, alpha-DG glycosylation AlphaScreen (IIH6); 0% Pro5, 100% B10-LARGE cell signal. AID 624168;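 active = activation of at least 8% versus controls, or a plate z-score of at least 8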;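 note: Pro5 are CHO cells carrying HIG-tagged alpha-DG that lacks glycosylation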
# Starred values were filed as active, the others as inactive; / = not tested or not shown.
SMILES,PG9 binder,NCF1 inh,EBNA-1 inh,Rev-erbA mod,ZTA DNA inh,aDG glyco up
CC1CCC(C(C)C)C(OC(=O)Cn2c(-c3ccc(Br)cc3)[n+](C)c3ccccc32)C1 (stereo not given),-3,10,-6,-6,-4,0
CCC(C)[C@@H](NC(=O)OC(C)(C)C)c1nnc(S(=O)(=O)Cc2cccc(C)c2)o1 (stereo not given in full),-2,60*,/,-2,/,0
CC(C)Cc1ccc(/C(=N/O)C(=O)O)s1,0,58*,-10,1,4,0
Cc1ccc(-n2c(Cc3cccs3)nnc2SCC(=O)Nc2cccc3ccccc23)cc1,/,/,/,-1,/,/
Cc1cccc(C)c1NC(=O)C(c1ccccc1)N1CCN(C)CC1 (stereo not given),1,/,/,-3,/,0
Cc1cc(Br)cn2c(Cc3ccsc3)c(-c3cccc(Cl)c3)nc12,0,/,/,10,/,0
O=C(Nc1cccnc1N1CCOCC1)c1cc2ccccc2oc1=O,-2,/,11,-3,-11,1
Cc1ccc(Nc2nc3ccccc3n3nnnc23)cc1,5,2,34*,-1,-2,0
CN(C)c1ccc(/C=C/C(=O)c2cc(Cl)ccc2O)cc1,-4,79*,-2,10,4,0
COc1ccc(N2CCN(c3oc(-c4ccccc4OC)nc3C#N)CC2)cc1,/,54*,2,4,-7,0
CC1=C(C(=O)N(C(C)C)C(C)C)CC(CC(=O)NC2CCCCC2)C(=O)N1Cc1ccc(C(C)(C)C)cc1 (stereo not given),2,/,/,2,/,0
CCOc1ccc2c(c1)C(c1cccs1)=NNC(c1cccnc1)=N2,-3,44*,-3,5,19,2
CCOC(=O)NC(CC(=O)O)c1ccc(OC)c(OC)c1 (stereo not given),1,68*,1,-5,5,0
CC(C)C[C@H]1COc2cccc(F)c2S(=O)(=O)N1Cc1cn(Cc2ccc(Cl)cc2)nn1,/,/,/,-7,/,/
CCOC(=O)c1c(C)nc2cc(C)ccn12,-2,-1,0,-4,1,0
CC(C)N(Cc1cnn(C)c1)Cc1nc(Cc2ccccc2Cl)no1,1,2,-6,-4,5,0
Cc1ccc(NS(=O)(=O)c2cc(NC(=O)C(C)Oc3ccccc3)ccc2C)c(C)c1 (stereo not given),0,-13,-2,14,-16,1
C=CCC1(/C=N/O)CCOC(C)(C)C1 (stereo not given),0,64*,4,-3,9,0
OC[C@@H]1CN(Cc2ccccc2)C[C@H](n2cnc3c(NC4CC4)ncnc32)O1,3,/,/,-6,/,0
N#Cc1c2c(c(NCc3ccco3)n3c1nc1ccccc13)CCC2,3,-10,-9,7,2,0
CCN(CC)C(=O)COC(=O)c1cc(-c2ccco2)nc2ccccc12,3,46*,/,-20,/,0
CC(C)(C)OC(=O)n1cc(-c2ccccc2)c2c(-c3ccccc3)c(O)ccc21,/,/,/,6,/,/
CN(Cc1cnn(C)c1)Cc1nc(Cc2ccccc2Cl)no1,-1,43*,0,0,-14,0
COC(=O)c1ccc(NS(=O)(=O)c2cccc3cccnc23)cc1,0,49*,-2,12,-9,0
COc1ccc(C(=O)Nc2nc(C)c(C)s2)cc1OC,-1,-12,1,-3,-14,0
SMILES,PG9 binder,NCF1 inh,EBNA-1 inh,Rev-erbA mod,ZTA DNA inh,aDG glyco up
CC1=NOC(=O)/C1=C\c1ccc(-c2ccc(Br)cc2)o1,0,44*,/,-6,/,-1
Cc1ccc(-c2cc(C(=O)NN=Cc3ccc(-c4ccccc4)cc3)[nH]n2)cc1,/,/,/,-14,/,/
N#CCC[C@H]1CC[C@]2(CCCN(C(=O)C3CCCCC3)C2)O1,/,/,/,2,/,/
Cc1ccccc1-n1sc2cc(F)ccc2c1=O,1,102*,10,-12,-25,-1
COC(=O)c1cc2ccsc2n1CC(=O)NCC1CCCO1 (stereo not given),0,-6,-4,1,16,1
COc1cc(CNn2nnnc2N)ccc1OCC(=O)NC(C)(C)C,0,0,-15,-3,-14,0
COc1ccc(/C(O)=C2/C(=O)C(=O)N(CC3CCCO3)C2c2ccc(O)c(OC)c2)cc1 (stereo not given),-4,3,0,4,-15,0
C/C(N)=C(/C#N)C(=O)CSc1nnc(-c2ccc3c(c2)OCO3)o1,-2,42*,-5,1,11,0
Cc1ccc2nc(NC(=O)c3ccc(N4C(=O)CCC4=O)cc3)sc2c1,-1,-29,35*,-1,2,0
O=C(COC(=O)c1ccc(Br)o1)Nc1ncc(Cl)cc1Cl,-1,11,0,5,-12,0
C/C(=N\Nc1nc(C)cc(C)n1)c1ccc(N2CCOCC2)cc1,-3,1,-20,/,-3,3
Cc1c(C(=O)NCc2ccccn2)oc2ccc(S(=O)(=O)N3CCOCC3)cc12,-2,50*,-6,-1,2,0
Cc1cccc(-n2[nH]c3c4c(ccc3c2=O)C(=O)c2ccccc2C4=O)c1,-5,50*,2,-3,10,0
COc1ccc(OCc2nnc(SC(C)C(=O)Nc3nccs3)n2-c2ccccc2)cc1 (stereo not given),0,36*,0,2,-3,0
COC(=O)[C@]12C[C@H](CC(=O)N3CCCCC3)C(=O)N(Cc3cccc4ccccc34)C1=C[C@H](C(C)(C)C)O[C@@H]2C,/,/,/,6,/,/
Cc1nc(OCC(=O)c2ccc(Cl)cc2)c(C#N)c2c1COC(C)(C)C2,1,122*,7,5,-11,0
Cc1ccc(-c2cc(C(=O)NN=Cc3cccc(OCc4ccccc4)c3)[nH]n2)cc1C,/,/,/,-4,/,/
c1ccc(CCSc2nnc(-c3cccnc3)n2Cc2ccccc2)cc1,/,/,/,-4,/,/
O=c1c2ccccc2sn1-c1ccccc1,5,60*,-16,-3,4,1
Cc1cccc(SC2CCN(Cc3nc(CC4CC4)no3)CC2)c1,-1,41*,4,3,-28,0
C[C@H](O)[C@@H]1C(=O)N2CCc3c([nH]c4c(-c5ccc6c(c5)OCO6)cccc34)[C@@H]2C[C@@H]1N(C)C(=O)OCc1ccccc1,/,/,/,1,/,/
Cc1cccc(N2CCN(C3=NC(=O)C(=C4CCCCC4)S3)CC2)c1,0,-7,3,-4,16,0
Clc1ccc(OCc2nnc(-c3ccccc3Br)o2)c(Cl)c1,0,43*,6,5,15,0
C=CC#CC[N+]1(CC#Cc2ccccc2)CCOCC1,-105,61*,/,-17,/,0
Cc1cccc(Oc2coc3cc(OC(=O)c4cncc(Br)c4)ccc3c2=O)c1,-1,87*,8,-4,3,0
CCOC1=C2CN(S(=O)(=O)c3ccc(C)cc3)C(c3ccc(C)cc3)CC2N(S(=O)(=O)c2ccc(C)cc2)C(c2ccccc2)C1 (stereo not given),-2,/,/,-1,/,2

# Source: PubChem BioAssay
